The subject of assay [1] is Plasmodium falciparum Sir2 (PF13_0152, Sir2A). Kind of assay: Plasmodium falciparum Sir2A binding compounds – biochemical, small-molecule microarray, 635 nm fluorescence, primary screen (AID 1098).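 Note: score merges spot fluorescence intensity with its signal-to-noise ratio.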 The following applies: fluorescence 635 nm, higher = more signal.
A short description of assay [2]: probe aDKK1 binding to arrayed compounds – biochemical, biotinylated probe, 635/667 nm fluorescence, primary screen (AID 1099).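 Note: score merges 667nm spot fluorescence with signal to noise across triplicate slides.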 The settings on record: small-molecule microarray, higher = more signal.
A short description of assay [3]: probe aCHRDL2 binding to arrayed compounds – biochemical, biotinylated probe, 635/667 nm fluorescence, primary screen (AID 1100). The following applies: small-molecule microarray, higher = more signal.
A short description of assay [4]: change in splice reporter luminescence, either direction, cell-based, HEK293, spliceosome inhibition project, primary screen (AID 1101).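 Note: HEK293 cells carrying a splicing-competent luciferase reporter gene; test concentration not given here.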 The following applies: HEK293 splicing luciferase reporter, 24 h, higher = more signal, called active from +8 up or from −8 down. (In general: Reporter assays use an easily measured gene product as a stand-in for the process of interest.)

The target of assay [5] is Fibroblast growth factor 10 (Homo sapiens) (UniProt O15520). Kind of assay: compounds binding fibroblast growth factor 10 – biochemical, small-molecule microarray, 635 nm fluorescence, primary screen (AID 1102). The following applies: FGF10 binding, fluorescence 635 nm, higher = more signal.
Fibroblast growth factor 10 (Homo sapiens), sequence (O15520 whole entry, looked up): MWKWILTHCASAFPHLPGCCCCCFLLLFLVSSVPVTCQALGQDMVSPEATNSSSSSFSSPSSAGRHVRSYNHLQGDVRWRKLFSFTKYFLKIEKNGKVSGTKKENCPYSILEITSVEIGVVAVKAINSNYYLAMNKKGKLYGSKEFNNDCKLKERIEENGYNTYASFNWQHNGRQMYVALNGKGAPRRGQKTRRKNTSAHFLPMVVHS
Assay [6] concerns glycogen synthase kinase-3 (GSK3A per assay name; protocol says GSK3B). Kind of assay: compounds binding glycogen synthase kinase-3 – biochemical, small-molecule microarray, 635 nm fluorescence, GSK3A, primary screen (AID 1103). Note: the record names both GSK3A and GSK3B. The following applies: fluorescence 635 nm, higher = more signal.
The target in assay [7] is Epidermal growth factor receptor (Homo sapiens) (UniProt P00533). Briefly: compounds binding epidermal growth factor receptor – biochemical, small-molecule microarray, 635 nm fluorescence, primary screen (AID 1104).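 Note: score merges 667 nm emission intensity with spot signal to noise over triplicate slides.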 The following applies: EGFR binding, higher = more signal.
Epidermal growth factor receptor (Homo sapiens), sequence (P00533 whole entry, looked up): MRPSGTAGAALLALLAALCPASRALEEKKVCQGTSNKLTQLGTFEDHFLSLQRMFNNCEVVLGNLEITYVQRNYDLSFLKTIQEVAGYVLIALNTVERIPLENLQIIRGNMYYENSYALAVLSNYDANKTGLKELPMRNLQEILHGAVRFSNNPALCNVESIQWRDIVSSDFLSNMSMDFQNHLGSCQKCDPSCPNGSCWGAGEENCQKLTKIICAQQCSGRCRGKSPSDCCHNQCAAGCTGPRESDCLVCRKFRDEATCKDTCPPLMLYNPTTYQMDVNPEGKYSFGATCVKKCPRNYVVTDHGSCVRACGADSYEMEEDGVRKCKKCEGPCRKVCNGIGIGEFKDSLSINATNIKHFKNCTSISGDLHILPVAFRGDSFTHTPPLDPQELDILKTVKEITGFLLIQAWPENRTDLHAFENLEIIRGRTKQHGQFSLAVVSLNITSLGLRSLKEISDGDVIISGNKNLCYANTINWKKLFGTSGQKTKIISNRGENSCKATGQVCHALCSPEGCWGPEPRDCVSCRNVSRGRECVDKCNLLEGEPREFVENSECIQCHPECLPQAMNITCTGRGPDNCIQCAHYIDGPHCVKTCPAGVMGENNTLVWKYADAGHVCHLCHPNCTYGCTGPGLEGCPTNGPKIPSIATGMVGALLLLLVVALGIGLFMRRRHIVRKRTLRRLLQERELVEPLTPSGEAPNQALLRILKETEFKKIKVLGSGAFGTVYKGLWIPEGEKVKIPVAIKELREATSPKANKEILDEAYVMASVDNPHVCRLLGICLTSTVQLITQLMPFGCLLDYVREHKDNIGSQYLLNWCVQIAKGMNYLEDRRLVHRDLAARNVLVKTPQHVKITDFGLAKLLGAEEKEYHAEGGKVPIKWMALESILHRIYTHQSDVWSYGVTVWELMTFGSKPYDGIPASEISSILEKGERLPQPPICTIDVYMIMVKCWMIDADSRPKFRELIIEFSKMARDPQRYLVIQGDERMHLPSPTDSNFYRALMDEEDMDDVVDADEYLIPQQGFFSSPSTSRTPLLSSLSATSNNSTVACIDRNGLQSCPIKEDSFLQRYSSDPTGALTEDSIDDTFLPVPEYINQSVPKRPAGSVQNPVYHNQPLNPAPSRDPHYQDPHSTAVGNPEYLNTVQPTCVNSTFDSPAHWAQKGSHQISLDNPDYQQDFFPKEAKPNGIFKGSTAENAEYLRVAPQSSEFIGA
The target of assay [8] is Follistatin-related protein 3 (Homo sapiens) (UniProt O95633). Briefly: compounds binding follistatin-related protein 3 – biochemical, small-molecule microarray, 635 nm fluorescence, primary screen (AID 1105).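 Note: score merges emission near 667 nm and signal to noise per printed spot across three slides.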 The following applies: FSTL3 binding, higher = more signal.
Follistatin-related protein 3 (Homo sapiens), sequence (O95633 whole entry, looked up): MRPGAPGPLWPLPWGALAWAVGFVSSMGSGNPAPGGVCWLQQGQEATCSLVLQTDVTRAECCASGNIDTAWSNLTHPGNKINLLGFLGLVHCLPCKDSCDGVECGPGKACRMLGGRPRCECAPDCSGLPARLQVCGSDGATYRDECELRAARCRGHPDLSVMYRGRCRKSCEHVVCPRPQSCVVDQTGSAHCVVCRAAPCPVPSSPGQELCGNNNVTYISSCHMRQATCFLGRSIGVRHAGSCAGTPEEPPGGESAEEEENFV
Assay [9] concerns the target Dickkopf-related protein 1 (Homo sapiens) (UniProt O94907). Kind of assay: small molecules binding DKK1 protein – biochemical, small-molecule microarray, 635 nm fluorescence scan, primary screen (AID 1106).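 Note: score merges emission near 667 nm with signal to noise over three replicate slides.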 The following applies: higher = more signal.
Assay [10] concerns Inhibin beta A chain (activin A). Briefly: small molecules binding activin A – biochemical, small-molecule microarray, 635 nm fluorescence scan, primary screen (AID 1107).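 Note: mouse activin A protein probed at 4.33 µg/mL on printed slides; score merges bound-protein fluorescence near 667 nm with spot signal-to-noise.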 The settings on record: INHBA, higher = more signal.
Assay [11] deals with Human papillomavirus type 1a protein E7 (residues 44-93). Briefly: small molecules binding HPV E7 44-93 – biochemical, small-molecule microarray, residues 44-93, 635 nm fluorescence, primary screen (AID 1108).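 Note: E7 fragment applied at 1 µg/mL in TBST for 1 h at 4 C; score combines spot fluorescence with its signal to noise ratio.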 The following applies: fluorescence 635 nm, higher = more signal.
A short description of assay [12]: hepatitis C replication reporter changes, two-sided – Huh7 cells, luciferase reporter, HCV replication inhibitor project, primary screen (AID 1109).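 Note: huh7 hepatoma cells harbouring a luciferase neomycin HCV replicon reporter; luciferase luminescence as measure of HCV replicon replication; test concentration not given here.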 The settings on record: Huh7 HCV replicon luciferase reporter, 48 h; higher = more signal.
For assay [13], the target named is Left-right determination factor 2 (Homo sapiens) (UniProt O00292). Briefly: small molecules binding LEFTY2 protein – biochemical, small-molecule microarray, 635 nm fluorescence scan, primary screen (AID 1110). The following applies: higher = more signal.
Left-right determination factor 2 (Homo sapiens), sequence (O00292 whole entry, looked up): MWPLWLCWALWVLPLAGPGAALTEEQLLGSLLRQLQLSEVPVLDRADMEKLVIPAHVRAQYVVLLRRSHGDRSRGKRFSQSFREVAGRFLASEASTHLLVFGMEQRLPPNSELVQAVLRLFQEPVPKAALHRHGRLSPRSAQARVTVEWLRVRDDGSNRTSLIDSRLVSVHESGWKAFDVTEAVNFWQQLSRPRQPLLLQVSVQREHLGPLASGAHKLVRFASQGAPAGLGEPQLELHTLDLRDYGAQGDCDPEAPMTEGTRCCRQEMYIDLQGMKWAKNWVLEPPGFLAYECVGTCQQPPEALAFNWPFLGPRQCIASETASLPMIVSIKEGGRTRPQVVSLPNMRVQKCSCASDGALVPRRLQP
Assay [14] deals with Calmodulin-1 (Homo sapiens) (UniProt P0DP23). Briefly: small molecules binding calmodulin-1 with EGTA – biochemical, small-molecule microarray, Cy5-labelled CALM1, profiling panel (AID 1111).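 Note: labelled calmodulin applied in Tris saline Tween buffer holding calcium plus EGTA and DTT.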 The following applies: Cy5-CALM1 binding fluorescence, higher = more signal.
The target is the same in assay [15]. Briefly: small molecules binding Ca-loaded calmodulin-1 – biochemical, small-molecule microarray, Cy5-labelled CALM1, plus calcium, artefact control for SMM control-protein annotation, profiling panel (AID 1112).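 Note: score merges spot fluorescence with signal to noise from triplicate slides.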 The settings on record: Cy5-CALM1 binding fluorescence, higher = more signal.
Assay [16] in a line: probe aWnt5a binding to arrayed compounds – biochemical, biotinylated probe, 635/667 nm fluorescence, primary screen (AID 1113).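 Note: score merges 667 nm fluorescence intensity with signal-to-noise per printed feature.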 The following applies: small-molecule microarray, higher = more signal.
Assay [17] in a line: probe aShh binding to arrayed compounds – biochemical, biotinylated probe, 635/667 nm fluorescence, primary screen (AID 1114).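 Note: probe is biotin-labelled aShh protein from a stem cell growth factor screen; measures binding of labelled protein to compounds printed on the slide; score merges feature fluorescence at 667 nm with signal-to-noise.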 The settings on record: small-molecule microarray, higher = more signal.
The nature of assay [18]: probe aNog binding to arrayed compounds – biochemical, biotinylated probe, 635/667 nm fluorescence, primary screen (AID 1115).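 Note: probe is biotinylated aNog protein used at 0.15 µg/mL for 1 h at 4 C; z-score combines 667 nm fluorescence of each spot with its signal to noise.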 The following applies: small-molecule microarray, higher = more signal.
Assay [19] has as its target Torsin-1A-interacting protein 1 (Homo sapiens) (UniProt Q5JTV8). Briefly: compound microarray binding of lysate hLAP1 – cell lysate, small-molecule microarray, COS7 lysate, 635/667 nm fluorescence, primary screen (AID 1116). The settings on record: 635 nm fluorescence, higher = more signal.
Assay [20] concerns the target Alpha-bungarotoxin (Bungarus multicinctus) (UniProt P60615). Kind of assay: compounds binding labelled alpha-BTX control protein – biochemical, small-molecule microarray, Alexa647 label, 635/667 nm fluorescence, artefact control for SMM control protein annotation, profiling panel (AID 1117). The settings on record: alpha-BTX-A647 binding fluorescence, higher = more signal.

Calls of active or inactive are those of the source.

Alpha-bungarotoxin (Bungarus multicinctus), sequence (P60615 whole entry, looked up): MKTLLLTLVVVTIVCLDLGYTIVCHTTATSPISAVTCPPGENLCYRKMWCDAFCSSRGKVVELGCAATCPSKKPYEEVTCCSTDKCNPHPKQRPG
Torsin-1A-interacting protein 1 (Homo sapiens), sequence (Q5JTV8 whole entry, looked up): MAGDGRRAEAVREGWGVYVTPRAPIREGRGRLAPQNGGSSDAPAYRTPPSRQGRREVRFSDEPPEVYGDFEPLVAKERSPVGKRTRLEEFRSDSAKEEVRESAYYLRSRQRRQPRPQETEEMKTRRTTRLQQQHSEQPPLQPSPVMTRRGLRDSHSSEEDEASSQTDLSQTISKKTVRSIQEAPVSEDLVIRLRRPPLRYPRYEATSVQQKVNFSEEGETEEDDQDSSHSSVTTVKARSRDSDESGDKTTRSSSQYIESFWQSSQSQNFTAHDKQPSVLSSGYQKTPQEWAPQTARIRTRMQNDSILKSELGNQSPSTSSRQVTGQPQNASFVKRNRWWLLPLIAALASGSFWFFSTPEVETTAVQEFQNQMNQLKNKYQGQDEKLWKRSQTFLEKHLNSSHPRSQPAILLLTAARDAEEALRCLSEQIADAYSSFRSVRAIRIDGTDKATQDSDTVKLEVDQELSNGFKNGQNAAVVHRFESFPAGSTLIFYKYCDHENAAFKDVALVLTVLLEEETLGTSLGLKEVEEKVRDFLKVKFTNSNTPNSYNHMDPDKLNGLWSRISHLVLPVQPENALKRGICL
Dickkopf-related protein 1 (Homo sapiens), sequence (O94907 whole entry, looked up): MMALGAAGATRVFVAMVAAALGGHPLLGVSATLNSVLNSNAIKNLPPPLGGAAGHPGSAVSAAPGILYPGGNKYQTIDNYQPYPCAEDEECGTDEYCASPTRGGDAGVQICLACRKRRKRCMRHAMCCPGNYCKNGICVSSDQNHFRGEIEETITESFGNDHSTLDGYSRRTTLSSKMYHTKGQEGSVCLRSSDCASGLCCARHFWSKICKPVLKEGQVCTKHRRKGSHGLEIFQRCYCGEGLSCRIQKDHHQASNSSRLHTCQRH

For `C=CCC(OC(C)=O)[C@@H]1[C@@H](N(Cc2cccc3ccccc23)C(=O)c2ccc(-c3ccccc3)cc2)c2cc(OCCCO)ccc2N1C(=O)c1ccc(-c2ccccc2)cc1` (stereo not given in full), the composite z-score is 0.122 in assay [1]; 0.508 in assay [2]; 0.75 in assay [3]; -0.221 in assay [5]; -0.0259 in assay [6]; -0.151 in assay [7]. In addition, the composite z-score in assay [8] was 0.143; in [9], -0.242; in [10], 0.967; in assay [11], 0.635; in [13], 0.385; in assay [14] it was 0.603. Further, the composite z-score was 1.16 in assay [15]; -0.0819 in assay [16]; 0.0899 in assay [17]; 0.355 in assay [18]; 0.35 in assay [19]; 0.439 in [20]. Moreover, the results for the z-score in assay [4] and in assay [12] were -0.698 (inactive) and -0.681, respectively.

As for `CN1C(=O)[C@@H]2[C@@H](CC(COc3ccccc3)=C([C@H](O)CCc3ccccc3)[C@@H]2CO)C1=O`, the composite z-score was -0.194 in assay [1]; -0.0537 in assay [2]; -0.317 in assay [3]; -0.0903 in [5]; -0.621 in [6]; 0.218 in assay [7]. The composite z-score in assay [8] is -0.0809; in [9], 0.298; in assay [10], 0.484; in [11], -0.531; in assay [13], 0.0752; in assay [14], -0.548. Moreover, the composite z-score in assay [15] was -0.343; in assay [16] it was -0.243; in assay [17], -0.304; in assay [18], -0.398; in assay [19] it was 0.0197; in assay [20], -0.278. Moreover, the z-score in assay [4] is -0.165 (inactive); in assay [12] it was -0.113.

Regarding `COCCOC(=O)N1C(=O)[C@@]2(c3cc(C#CCC(C(=O)OC)C(=O)OC)ccc31)[C@H](c1ccc(O)cc1)N1[C@H](c3ccccc3)[C@H](c3ccccc3)OC(=O)[C@H]1[C@@H]2C(=O)NC[C@H](O)c1ccccc1`, the composite z-score was found to be 0.542 in assay [1]; 0.362 in assay [2]; 0.181 in assay [3]; 0.681 in [5]; 0.882 in assay [6]; 0.335 in [7]. The composite z-score was found to be 0.602 in assay [8]; 0.148 in [9]; 0.466 in assay [10]; 1.33 in assay [11]; 0.485 in [13]; 1.91 in assay [14]. Moreover, the composite z-score in assay [15] was 0.67; in [16], -0.0172; in [17], -0.147; in assay [18] it was -0.346; in [19] it was 1.06; in assay [20], 0.353. Moreover, the z-score in assay [4] was 0.579 (inactive); in [12] it was -0.496.

As for `C=CC1c2cc(O)c(OC)cc2CCN1Cc1ccc([N+](=O)[O-])o1` (stereo not given), the composite z-score in assay [1] is 1.19; in assay [2] it was 0.819; in [3], 0.826; in assay [5], 0.367; in assay [6] it was -0.128; in [7], -0.841. Moreover, the composite z-score in assay [8] is -0.15; in assay [9] it was -0.641; in assay [10], 0.87; in assay [11], 0.0967; in [13] it was -0.54; in assay [14] it was 1.15. The composite z-score stood at 1.18 in assay [15]; 0.0306 in assay [16]; 0.13 in assay [17]; 0.57 in assay [18]; 1.82 in assay [19]; 0.899 in assay [20]. Further, the z-score in [4] was -0.109 (inactive); in assay [12], 0.366.

For the compound `CC(C)[C@H]1NC(=O)[C@@]23C(=O)N[C@@H](Cc4ccccc4)C2[C@H](C)[C@@]2(C)O[C@H]2C3/C=C/C/C=C\CNC(=O)[C@H](Cc2ccccc2)NC1=O` (stereo not given in full), the composite z-score in [1] is 0.205; in assay [2] it was -0.38; in [3], -0.481; in assay [5] it was 1.37; in assay [6], 1.08; in [7], 0.512. Also, the composite z-score was 1.44 in [8]; 0.336 in assay [9]; 1.12 in assay [10]; 1.33 in assay [11]; 0.736 in assay [13]; -0.28 in [14]. Also, the composite z-score is -0.584 in [15]; -0.158 in assay [16]; -0.0553 in [17]; -0.505 in assay [18]; 0.512 in assay [19]; 0.807 in [20]. Also, the z-score in [4] was 0.0723 (inactive); in assay [12], -0.26.

Values taken from PubChem BioAssay.
